This is a sample that favours compounds with a hit; in the whole collection about 5.7% have one here.
GLP1R inv ag – acts as inverse agonist at human GLP-1 receptor; P43220; HEK293 GLP-1R CRE-luciferase, luminescence, 24 h; GLP-1R form is constitutively active; Potency, µM (doses to about 38.3 µM), without a hit: at the top dose activity change, negative = inhibition, usual class: inhibitors; actives 1.6% (n = 410,000); AID 624417; note: potency is the fitted concentration of half-maximal effect; % is set by controls: 0 for no effect and ±100 for the full control effect; nearly all actives have a fitted effect of over 55% in size
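Stable HEK293 clone (constitutively active GLP-1R + cAMP-response luciferase); 200 cells/uL plated, 12 h pre-culture, compound 24 hr, 37 deg C/5% CO2; detection reagent 12 min RT; luminescence.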
ClpP mod – qHTS Assay for Activators of ClpP; purified B. subtilis ClpP, FRET peptide cleavage, 20 min; actives 1.9% (n = 340,000); Potency, µM (top dose mostly 57.5 µM), for the others: at the highest dose activity change, negative = active; active = well fitted falling curve with a large enough effect; inconclusive = small, poorly fitted or top-dose-only effect; inactive = no such curve, though single readings can be large or run the other way; note: potency is the fitted concentration of half-maximal effect; the source files actives as falling curves though it sought activators and does not explain the sign; nearly all actives have a fitted effect of over 65% in size
Target sequence (P80244 whole entry, looked up): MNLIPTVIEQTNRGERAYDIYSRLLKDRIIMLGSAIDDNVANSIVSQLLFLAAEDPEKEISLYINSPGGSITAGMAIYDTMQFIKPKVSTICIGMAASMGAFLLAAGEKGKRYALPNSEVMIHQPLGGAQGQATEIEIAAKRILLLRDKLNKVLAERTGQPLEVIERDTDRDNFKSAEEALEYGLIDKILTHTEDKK
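Purified B. subtilis ClpP, 10 microg/mL final in Tris/HCl pH8 with KCl, BSA, glycerol and Tween-20, cleaved an Abz/nitrotyrosine-quenched decapeptide. Fluorescence (ex 320, em 430) was read at 0 and 20 min at room temperature. Delta was normalized to 5.8 microM ADEP and DMSO/no-enzyme controls.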
D3 ag – agonists of human D3 dopamine receptor. AID 652048. D3R DiscoveRx beta-arrestin cells, luminescence, 90 min. actives 0.58% (n = 410,000). max activation, %. P35462; in the data active = max activation above about 30%; note: 0% is about no effect
Target sequence (P35462 whole entry, looked up): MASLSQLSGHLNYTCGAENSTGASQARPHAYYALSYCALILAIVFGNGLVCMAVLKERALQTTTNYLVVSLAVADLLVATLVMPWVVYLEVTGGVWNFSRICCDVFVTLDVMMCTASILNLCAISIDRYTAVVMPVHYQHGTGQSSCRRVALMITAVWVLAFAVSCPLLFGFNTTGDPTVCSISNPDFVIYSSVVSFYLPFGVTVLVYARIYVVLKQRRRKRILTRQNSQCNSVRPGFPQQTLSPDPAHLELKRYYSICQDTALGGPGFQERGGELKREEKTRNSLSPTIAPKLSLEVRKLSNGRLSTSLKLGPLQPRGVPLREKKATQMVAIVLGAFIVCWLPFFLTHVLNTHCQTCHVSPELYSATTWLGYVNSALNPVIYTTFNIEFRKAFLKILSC
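Agonist mode: compounds and dopamine controls were applied to plated cells for 90 min at 37 degrees C after an overnight attachment at 1500 cells/well. Luminescent read-out followed 30 - 60 minutes at room temperature with DiscoveRx detection reagent.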
DRD3 antagonist – antagonists of human D3 dopamine receptor. P35462. AID 652054. max response, negative = inhibition, %. actives 2.5% (n = 360,000). D3R cells, DiscoveRx beta-arrestin luminescence, antagonist mode; stronger effect = lower value; in the data active = max response below about -50%; inconclusive = no clear call, values can overlap the other calls; note: % is set by controls: 0 for no effect and ±100 for the full control effect
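Cells plated overnight at 1500 cells/well, then exposed to library compounds with dopamine controls for 90 minutes at 37 degrees C. DiscoveRx reagent added for 30–60 minutes at room temperature; luminescence read, quantitative HTS format.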
GLP-1R agonist – agonists of human GLP-1 receptor; HEK293 GLP-1R CRE-luciferase, luminescence, 4-6 h; cells express a hypersensitive GLP-1R form; actives 0.007% (n = 380,000); P43220; Potency, µM (highest dose often 45.6 µM), for inactives: at the top dose activation, actives largely listed as activators; AID 624172; note: potency is the fitted concentration of half-maximal effect; % of control where 0% means no effect
GLP1R cytotox – cytotoxicity in counter-screen for GLP-1R inverse agonists; HEK293 cAMP-luciferase reporter cells, luminescence, 24 h; Potency, µM (doses to about 38.3 µM), without a hit: at the top dose activity change, negative = inhibition, hits mostly inhibitors; actives 0.13% (n = 410,000); AID 624418;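 note: loss of luciferase light is scored as toxicity; potency is the fitted concentration of half-maximal effect; % is set by controls: 0 for no effect and ±100 for the full control effect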
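Cells in DMEM/10% Nu serum/1% pen-strep, 1536-well format. Pre-incubated 12 h, dosed with 23 nL compound, incubated a further 24 h. Luciferase detection, 12 min at room temp, luminescence.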
The depositor's hits bear a star; [ ] = remark or other dose. Unless noted, calls come from the whole dose curve; as a rule, active = well fitted curve in the direction sought with a large enough effect; inconclusive = small, poorly fitted or top-dose-only effect, or another doubt; inactive = no such curve, though single readings can be large; an effect the other way counts as inactive or inconclusive.

Results for CCOc1ccccc1-n1cc2c(c1-c1ccc(OC)cc1)c(=O)n(C)c(=O)n2C ?
GLP1R inv ag: 13%; ClpP mod: -22%; D3 ag: -9; GLP1R cytotox: 1%

How did Cc1nc(N2CCN(Cc3ccccc3)CC2)nc2c1C(=O)CC(C)C2 (configuration not stated) do in these assays?
GLP1R inv ag: 0%; ClpP mod: 0%; D3 ag: -1; DRD3 antagonist: -60*; GLP-1R agonist: 13%; GLP1R cytotox: 4%

Results for CCOC(=O)[C@]12CCCC=C1N(CCc1ccc(OC)c(OC)c1)C(=O)[C@H](CC(=O)N1CCCCC1)C2 ?
GLP1R inv ag: -9%; ClpP mod: -2%; D3 ag: -3; DRD3 antagonist: 7; GLP1R cytotox: -9%

What do the screens show for `COc1ccc(NS(=O)(=O)c2cnc(N)nc2)cc1Cl`?
GLP1R inv ag: 2%; ClpP mod: 1%; D3 ag: -2; GLP1R cytotox: -13%

How did O=C(Nc1cccc(-c2cc3ccccc3oc2=O)c1)c1ccc(Br)o1 do in these assays?
GLP1R inv ag: inconclusive; ClpP mod: 35µM*; D3 ag: 5; DRD3 antagonist: inconclusive; GLP-1R agonist: -4%; GLP1R cytotox: 12%

Results for COc1ccc(CCNC(=O)c2ccc3c(c2)c(C)c(C)n3Cc2ccccc2)c(OC)c1OC ?
GLP1R inv ag: inconclusive; ClpP mod: inconclusive; D3 ag: -1; GLP1R cytotox: -3%

What do the screens show for `Cc1ccc(NC(=O)C2(NC(=O)c3cccc(N4C(=O)CSC4c4ccccc4)c3)CCCCC2)cc1` (configuration not stated)?
GLP1R inv ag: 6.3µM*; ClpP mod: -1%; D3 ag: -7; DRD3 antagonist: -8; GLP-1R agonist: -10%; GLP1R cytotox: 3%

How did FC(F)(F)c1cc(-c2cccs2)nc(-n2cc(Br)cn2)n1 do in these assays?
GLP1R inv ag: inconclusive; ClpP mod: 32µM*; D3 ag: 10; DRD3 antagonist: 16; GLP-1R agonist: 1%; GLP1R cytotox: -7%

What do the screens show for `Cc1ccc(NC(=O)CSc2nccn2C2CCCC2)cc1Cl`?
GLP1R inv ag: inconclusive; ClpP mod: -3%; D3 ag: -2; GLP1R cytotox: 2%

How did CC(=O)c1ccc(N2CCN(CC(=O)NCc3ccccc3)CC2)cc1 do in these assays?
GLP1R inv ag: 0%; ClpP mod: -4%; D3 ag: -4; DRD3 antagonist: -7; GLP-1R agonist: -1%; GLP1R cytotox: 3%

How did Cc1ccc(-n2nc(CO)c(C(=O)NCc3cccnc3)n2)cc1 do in these assays?
GLP1R inv ag: -10%; ClpP mod: 7.9µM*; D3 ag: 2; GLP1R cytotox: -15%

Results for COc1cccc(CC(=O)Nc2ccc3c(c2)c(=O)n(C)n3-c2ccc(C(C)(C)C)cc2)c1 ?
GLP1R inv ag: inconclusive; ClpP mod: 4%; D3 ag: -8; DRD3 antagonist: -58*; GLP-1R agonist: -5%; GLP1R cytotox: -26%

Results for CCc1ccccc1NC(=S)N(Cc1cccs1)C1CCCC1 ?
GLP1R inv ag: -25%; D3 ag: 1; DRD3 antagonist: 3; GLP-1R agonist: 1%; GLP1R cytotox: 0%

Results for CC1CN(CCCCN2C(=O)c3ccccc3C2=O)CC(C)O1 (configuration not stated) ?
GLP1R inv ag: 3%; D3 ag: -18; DRD3 antagonist: 1; GLP-1R agonist: 7%; GLP1R cytotox: -2%

What do the screens show for `CCOc1ccccc1OCCCCN1CCCC1`?
GLP1R inv ag: 0%; ClpP mod: -8%; D3 ag: -3; DRD3 antagonist: -63*; GLP-1R agonist: 1%; GLP1R cytotox: -12%

What do the screens show for `CC(=O)N1CCC(C(=O)c2ccc(Cl)cc2)CC1`?
GLP1R inv ag: 11%; ClpP mod: -2%; D3 ag: -4; DRD3 antagonist: 21; GLP-1R agonist: 10%; GLP1R cytotox: 22%

Results for O=C(NNC(=O)c1ccccc1Cl)c1cc2cc(OC(F)(F)F)ccc2[nH]1 ?
GLP1R inv ag: 3%; ClpP mod: 16µM*; D3 ag: 8; DRD3 antagonist: 12; GLP-1R agonist: 0%; GLP1R cytotox: 0%

What do the screens show for `COc1ccc2c(c1OC)OCC2C` (configuration not stated)?
GLP1R inv ag: inconclusive; ClpP mod: -6%; D3 ag: 4; DRD3 antagonist: 16; GLP-1R agonist: 5%; GLP1R cytotox: -31%

Results for Nc1ccc(N)c([N+](=O)[O-])c1 ?
D3 ag: -29; GLP-1R agonist: 1%[96 µM]

What do the screens show for `CC1CCc2c(sc(NC(=O)Cn3nc(C(=O)O)c4ccccc4c3=O)c2C#N)C1` (configuration not stated)?
GLP1R inv ag: -7%; ClpP mod: 1%; D3 ag: 12; DRD3 antagonist: 52; GLP-1R agonist: 3%; GLP1R cytotox: -23%

What do the screens show for `O=C(CCC(=O)c1ccc(F)cc1)NCC1(N2CCCCC2)CCCCC1`?
GLP1R inv ag: -2%; ClpP mod: 1%; D3 ag: -12; DRD3 antagonist: -88*; GLP-1R agonist: -1%; GLP1R cytotox: 4%

What do the screens show for `Cc1cc(=O)oc2cc(OCCSCCN3CCCC3)ccc12`?
GLP1R inv ag: -7%; ClpP mod: 1%; D3 ag: -19; DRD3 antagonist: -3; GLP-1R agonist: 0%; GLP1R cytotox: 3%

How did Cc1ccc2nc(-c3ccccc3)c(Cc3ccccc3C(F)(F)F)n2c1 do in these assays?
GLP1R inv ag: inconclusive; ClpP mod: 5%; D3 ag: -18; DRD3 antagonist: -54*; GLP-1R agonist: -1%; GLP1R cytotox: -20%

What do the screens show for `Cc1ccc(S(=O)(=O)NCC(NCc2ccc(F)cc2)c2ccccc2)cc1` (configuration not stated)?
GLP1R inv ag: 11µM*; ClpP mod: 5%; D3 ag: -4; DRD3 antagonist: -17; GLP-1R agonist: -3%; GLP1R cytotox: 12%

High-throughput results deposited in PubChem BioAssay by National Center for Advancing Translational Sciences (NCATS).
